# Compound activity deposited in PubChem by National Center for Advancing Translational Sciences (NCATS).
# PMP22 txn = Cell-based coincidence reporter assay to measure PMP22 gene transcription in S16 Pmp22-F2sN cells - Primary screen; S16 Pmp22-F2sN Schwann cells, FLuc/NLuc coincidence luminescence, 24 h; Potency, µM (top dose mostly 57.5 µM), for inactives: at the top dose activity change, negative = inhibition, hits mostly inhibitors; hit rate 2% among 43,000; active means clear falling dose curves in both reporters; inconclusive means both reporters move, but less clearly or upward; inactive means either reporter flat; the % is the NLuc reporter signal
#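 S16 Schwann cells carrying FLuc/NLuc coincidence reporter in the Pmp22 3' UTR treated with compound 24 h at 37C; FLuc then NLuc luminescence read sequentially by dual-luciferase reagents.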
# p53null 32C tox = qHTS Screen for Compounds that Selectively Target Cancer Cells with p53 Mutations: Cytotoxicity of p53 Null Cells at the Permissive Temperature. AID 903, 2007. H1299-neo p53 null cells, ATP luminescence, 24 h, 32C. Potency, µM (doses to about 46.1 µM), for the others: at the top dose activity change, negative = cytotoxicity, hits mostly cytotoxic. hit rate 0.62% among 55,000;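 further: 0% = DMSO only and -100% = full killing by 100 µM tamoxifen; nearly all actives have a fitted effect of over 55% in size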
#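 Cytotoxicity: H1299-neo (no p53), 32C, 24 h treatment. Concentrations up to 46 uM. Readout cellular ATP, luminescence. Normalization to DMSO basal and tamoxifen 100 uM maximal kill.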
# S16 viability = Cell viability qHTS assay in S16 Pmp22-F2sN cells. AID 1508642, 2021. Potency, µM (highest dose often 57.5 µM), without a hit: top-dose activity change, negative = cytotoxicity, usual class: cytotoxic. S16 Pmp22-F2sN Schwann cells viability, CellTiter-Glo, 24 h. hit rate 0.48% among 43,000; further: nearly all actives have a fitted effect of over 65% in size
#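 Viability was measured by CellTiter-Glo luminescence (15 min, room temperature). This followed 24 h at 37 °C of compound exposure (23 nL pin transfer) in S16 Pmp22-F2sN Schwann cells, 500-1,000 per well.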
# pS6 MEF inh = Acumen qHTS Assay for Inhibitors of the mTORC1 Signaling Pathway in MEF (Tsc2-/-, p53-/-) Cells: Sytravon; Tsc2-/- p53-/- MEF, phospho-rpS6 immunofluorescence/PI, 24 h; Potency, µM (doses to about 38.3 µM), without a hit: at the highest dose activity change, negative = inhibition, hits mostly inhibitors; hit rate 0.78% among 44,000; AID 493208, 2011;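 further: plate controls were DMSO for no effect and rapamycin for full effect; nearly all actives have a fitted effect of over 50% in size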
#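 Tsc2-/-, p53-/- MEFs (empty-vector stable line) in DMEM + 10% FBS were treated with compounds 24 h at 37 degree Celsius, fixed, and immunostained for phospho-rpS6 (Alexa-488) with propidium iodide counterstain. Laser-scanning cytometry gave % positive cells, normalized against 7.5 nM rapamycin and DMSO.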
# p53null 39C tox = qHTS Screen for Compounds that Selectively Target Cancer Cells with p53 Mutations: Cytotoxicity of p53 Null Cells at the Nonpermissive Temperature | H1299 p53-null (neo) cells, 39C, ATPlite viability, 24 h | Potency, µM (titrated, usually from 46.1 µM), for the others: top-dose activity, negative = cell killing, actives largely listed as cytotoxic | hit rate 0.97% among 55,000 | AID 904, 2007;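 further: 0% = DMSO only and -100% = full killing by 100 µM tamoxifen; nearly all actives have a fitted effect of over 50% in size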
#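 ATP-luminescence viability readout (ATPlite, 20 min RT) after 24 hr compound treatment at 39C of H1299-neo or H1299-p53A138V cells; titration up to 46 uM; normalized to DMSO and 100 uM tamoxifen; Hill-fit AC50.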
# Active calls of the source: *; ? = inconclusive; · = no result shown; [ ] = another dose, or the depositor's remark. In the library only some 3.2% were active in any assay of this set; here they are far more common. Unless noted, the call rests on the fitted dose curve; in most records, active means well fitted curve in the direction sought with a large enough effect; inconclusive means small, poorly fitted or top-dose-only effect, or another doubt; inactive means no such curve, though single readings can be large; an effect the other way counts as inactive or inconclusive. Unless noted, on the % scale 0 is the no-effect control and ±100 the full control effect; potency means the concentration at half of the fitted maximal effect.
SMILES,PMP22 txn,p53null 32C tox,S16 viability,pS6 MEF inh,p53null 39C tox
Cc1ccc(S(=O)(=O)Nc2cc3c(cc2N2CCOCC2)n(C)c(=O)n3C)cc1,·,-2%,·,-17%,-14%
COc1ccc(C)cc1NC(=O)C(Cc1ccccc1)NS(=O)(=O)c1ccc(Br)s1 (stereo unspecified),?,-4%,1%,6.6µM*,?
CC(C)Oc1ccc(C(=O)Nc2nnc(SCC(=O)N3CCOCC3)s2)cc1,·,0.56µM*,·,·,0.63µM*
Cc1nnc(N2CCCC(C(=O)Nc3cccc(C(F)(F)F)c3)C2)c2nn(-c3ccccc3)c(C)c12 (stereo unspecified),?,-18%,?,-8%,-2%
CCOc1ccc(NC(=O)c2nc(S(=O)(=O)Cc3ccccc3F)ncc2Cl)cc1,1.3µM*,-19%,5µM*,3.7µM*,?
O=C1c2ccccc2C(=O)C1(c1ccccc1)N1CCN(c2cccc(Cl)c2)CC1,30%,-8%,4%,0%,-3%
Cc1ccc2scc(N3CCCCC3C)c(=O)c2c1 (stereo unspecified),-9%,13µM*,3%,2%,16µM*
Cc1ccc2scc(N3CCC(C)CC3)c(=O)c2c1,?,?,-1%,4%,20µM*
Cc1c(NC(=O)Nc2cccc(C(F)(F)F)c2)sc2nc3n(c(=O)c12)CCC(C)CC3 (stereo unspecified),·,-2%,·,-1%,9%
Cc1nc2c(-c3ccccc3)c(C)[nH]n2c(=O)c1Cc1ccc(Br)cc1,9.5µM*,·,10µM*,?,·
COc1cccc(CNC(=O)c2cccc(NC(=O)c3nsc4ccccc34)c2)c1,-10%,-6%,?,3%,-17%
COc1ccc(C(=O)Nc2noc3ccccc23)cc1,10%,3.2µM*,11%,3%,6.3µM*
CCc1ccc(S(=O)(=O)c2nnn3c2nc(Nc2ccc(NC(C)=O)cc2)c2sccc23)cc1,11µM*,?,11%,1%,?
CC(C)c1ccc(NC(=O)c2cc(S(=O)(=O)NC3CCCCC3)ccc2F)cc1,?,23%,?,-7%,4%
CC(=O)c1ccc(N2CCN(C(=O)C3CCN(S(=O)(=O)c4cccc5nonc45)CC3)CC2)cc1,5%,0%,3%,0%,-2%
O=C(NCCc1ccccc1)c1ccc(Nc2nc3ccccc3n3nnnc23)cc1,?,?,28µM*,-2%,?
COc1ccc(-c2c(C)nn3c(C(F)(F)F)cc(-c4ccccc4)nc23)cc1OC,-21%,-3%,11%,4%,5%
Cc1ccc(C(=O)Nc2ccc(C(=O)O)cc2)cc1S(=O)(=O)N1CCC(C)CC1,11%,-1%,27%,4%,-9%
CC1CCN(C(=O)c2ccc(NC(=O)c3nsc4ccccc34)cc2)CC1,-4%,?,3%,0%,?
COc1cc2nc(Nc3ccc(C)c(C)c3)nc(N)c2cc1OC,?,?,?,?,32µM*
CCCN(CCC)CC(O)Cn1cc(/C=C/C(=O)c2ccc(OCC)cc2)c2ccccc21 (stereo unspecified),?,?,?,?,20µM*
CCC(=O)NCCc1nc2cc(NC(=O)c3cccc(Br)c3)ccc2n1C,1%,13µM*,-15%,-11%,10µM*
O=C(Cn1cc(C(=O)c2ccco2)c2ccccc21)Nc1ccccc1Cl,?,-4%,-1%,?,-5%
COc1c(Cl)cc(C(=O)Nc2cccc(-c3nc4ccccc4[nH]3)c2)cc1Cl,?,?,6%,5%,?
COc1ccc(NC(=O)C(=O)NCC(c2cccnc2)N2CCc3ccccc3C2)cc1 (stereo unspecified),-18%,13µM*,-14%,6%,20µM*
SMILES,PMP22 txn,p53null 32C tox,S16 viability,pS6 MEF inh,p53null 39C tox
CCCCNC(=O)Cn1nc(N2CCN(c3ccccc3OC)CC2)ccc1=O,5%,7%,1%,4%,-9%
COc1ccc(OC)c(CCNC(=O)c2c(C)oc3ncn(CC(C)C)c(=O)c23)c1,?,8%,13%,4%,-35%
COC(=O)c1c(SC)nc2ccccc2c1OCc1ccc(Cl)cc1,?,-7%,-28%,-4%,-19%
CCOCCCNC(=O)c1ccc(Cn2c(=O)c3cccn3c3cccnc32)cc1,11µM*,19%,21%,-15%,-13%
CCCNC(=O)Cn1ncc2c3ccccc3n(CCC)c2c1=O,0%,-3%,6%,-2%,-5%
COc1cc(C(=O)NC(c2ccc(Cl)cc2)c2cc(Cl)c3cccnc3c2O)cc(OC)c1OC (stereo unspecified),?,?,3.2µM*,0%,-18%
CC(C)CCNC(=O)CSc1nc2ccccc2nc1Cc1ccccc1,-10%,-8%,18%,-16%,2%
COc1cc(CNc2ccc3[nH]c(=O)[nH]c3c2)cc(Br)c1OCc1ccc(F)cc1,1.9µM*,-29%,?,-21%,-15%
Cc1oc(-c2cccc(Cl)c2)nc1CN1CCCC(C(=O)NCc2ccc(F)cc2)C1 (stereo unspecified),?,-1%,-16%,3%,?
Cc1ccc(-n2c3c(c(=O)[nH]c2=O)C(NC(=O)c2ccccc2C)(C(F)(F)F)C(=O)N3)cc1 (stereo unspecified),3%,-1%,3%,6%,?
CCc1nnc(NC(=O)c2nc(S(=O)(=O)Cc3ccc(C)cc3)ncc2Cl)s1,?,?,?,?,16µM*
N#C/C(=C\c1ccc(-c2ccc(F)cc2F)o1)c1nc2ccccc2[nH]1,?,?,2%,13µM*,?
CCCCc1c(C)nc2c(-c3ccc(Cl)cc3)c(C)[nH]n2c1=O,11µM*,·,5µM*,10%,·
Cc1ccc(-c2nn3c(C)nnc3c3ccccc23)cc1S(=O)(=O)NCC(C)O (stereo unspecified),-25%,-9%,-2%,-10%,9%
CCOC(=O)c1ccc(-c2ccc(/C=C(\C#N)c3nc4ccc(C)cc4[nH]3)o2)cc1,-166%,?,?,22%,6.3µM*
CSc1ccc(NC(=O)C2CCN(c3ncccn3)CC2)cc1,-9%,-1%,-19%,-2%,-23%
